The results in this text go back to PubChem BioAssay (NCATS).

A short description of experiment [1]: Cell Viability - LYMP2-006 (AID 978). Also: % is scaled to controls: 0 for no effect and ±100 for the full control effect; nearly all actives have a fitted effect of over 60% in size. Put shortly:
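Concentration-dependent loss of intracellular ATP in a human lymphoblastoid line after 24 hr treatment at 37 C was measured by CellTiter-Glo luminescence, with AC50 values obtained from standard Hill-equation modelling.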

Experiment [2] can be described thus: Cell Viability - LYMP2-007 (AID 979).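 Also: cells exposed to compound for 24 h before reading; nearly all actives have a fitted effect of over 60% in size.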 Also: potency is read from the fitted curve at half-maximal effect. Put shortly: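 Measured via luciferase-based ATP quantitation: lymphoblastoid cells, 24 hr compound exposure at 37 C, AC50 from Hill fits.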
Experiment [3] is described as follows: Cell Viability - LYMP2-008 (AID 980). Also: nearly all actives have a fitted effect of over 60% in size. Also: potency is read from the fitted curve at half-maximal effect. The essentials:
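Measured: ATP-dependent luminescence, proportional to viable cell number, in human lymphoblastoid cells treated 24 hr with compound in complete culture medium. Values are AC50s from Hill-equation modelling of qHTS titrations.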

Experiment [4] can be described thus: Cell Viability - LYMP2-010 (AID 981). Also: nearly all actives have a fitted effect of over 55% in size. Also: potency is read from the fitted curve at half-maximal effect. The essentials: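 This 24 hr viability screen uses LYMP2-010 lymphoblastoid cells, quantifies ATP via luciferase luminescence, and derives AC50 from Hill fits of qHTS concentration-response data.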
A short description of experiment [5]: Cell Viability - LYMP2-012 (AID 982).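 Also: cellular ATP by luciferase luminescence where a drop means cytotoxicity; cells exposed to compound for one day before reading; 0% = DMSO only and full loss = 92 µM tetraoctylammonium bromide; nearly all actives have a fitted effect of over 55% in size.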
A short description of experiment [6]: Cell Viability - LYMP2-016 (AID 984). Also: nearly all actives have a fitted effect of over 55% in size. Also: potency is read from the fitted curve at half-maximal effect. Put shortly: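 Acute toxicity in a Coriell human lymphoblastoid line is scored as loss of intracellular ATP over 24 h of treatment in complete medium. CellTiter-Glo signal is fitted across concentrations with the Hill equation to give AC50.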
A short description of experiment [7]: Cell Viability - LYMP2-018 (AID 985). Also: nearly all actives have a fitted effect of over 50% in size. Also: potency is read from the fitted curve at half-maximal effect. The essentials:
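In this qHTS viability assay, cells are treated for 24 hr and cellular ATP is quantified by luciferase-based luminescence, with tetraoctylammonium bromide as positive control.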

Experiment [8] in a line: Cell Viability - LYMP2-026 (AID 989).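 Also: cells exposed to compound for 24 h at 37 °C; nearly all actives have a fitted effect of over 50% in size.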 Also: potency is read from the fitted curve at half-maximal effect. Put shortly: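 Acute toxicity screen in complete culture medium, with 24 hr compound exposure at 37 C. Viability read as cellular ATP via luciferase reaction, with tetraoctylammonium bromide (6.4pM to 92 uM) as positive control.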
A short description of experiment [9]: Cell Viability - LYMP1-002 - Assay at 24 hr (AID 993). Also: potency is read from the fitted curve at half-maximal effect. Put shortly:
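Viability was judged from intracellular ATP using a luciferase read-out, following a 24-hour compound incubation at 37 C of lymphoblastoid cells seeded at 2500 per well. Concentration-response data were fitted to the Hill equation for AC50.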

The nature of experiment [10]: Cell Viability - LYMP1-002 - Assay at 40 hr (AID 994). Also: nearly all actives have a fitted effect of over 60% in size. Also: potency is read from the fitted curve at half-maximal effect. The essentials: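 Concentration-dependent ATP loss after 40 hr treatment at 37 C defined toxicity; AC50 values were obtained by fitting the standard Hill equation.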
Experiment [11] can be described thus: qHTS Assay for Lipid Storage Modulators (AID 1519; calls by dose curve; as to activity change, negative = inhibition: % is scaled to controls: 0 for no effect and ±100 for the full control effect). The conditions noted are these: Drosophila S3 cells, BODIPY lipid droplet/cell ratio, laser cytometry, cells loaded with oleic acid. Put shortly:
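Cells seeded at 5,000 per well were treated with compounds over a concentration series and loaded with oleic acid (400 uM, as added). Lipid droplet fluorescence (488 nm excitation, 500-530 nm channel) was read by laser-scanning cytometry and normalized to 20 uM Triacsin C.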

In experiment [12] the target is Alpha-galactosidase A (Homo sapiens) (UniProt P06280). Put plainly: Counterscreen for Glucocerebrosidase Inhibitors: qHTS Assay for Human alpha-Galactosidase at pH 4.5 (AID 992). Also: 0% is about no effect. Put shortly:
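Steps: enzyme (2 nM final), then compound across 0.7 nM to 77 uM, then 80 uM fluorogenic galactopyranoside substrate; incubate 20 min at room temperature; quench at pH 10; measure fluorescence at 365/440 nm.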

Experiment [13] deals with alpha-glucosidase (Oryza sativa, rice) (UniProt Q653V4). Kind of experiment: Counterscreen for Glucocerebrosidase Inhibitors: qHTS Assay for Rice alpha-Glucosidase at pH 5.0 (AID 997).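 Also: 0% = full activity with enzyme and -100% = basal without enzyme.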 The essentials:
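Endpoint fluorogenic assay at pH 5.0: compounds (0.7 nM to 77 uM) titrated against 4 nM rice enzyme and 400 uM 4-MU-alpha-glucoside for 20 min at room temperature; NaOH/glycine stop, read ex 365/em 440 nm, Hill-fitted AC50.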
(In general: The purpose of a counterscreen is to sort out artefacts and off-target activity.)

For experiment [14], the target named is DNA repair nuclease/redox regulator APEX1 (Homo sapiens) (UniProt P27695). Put plainly: qHTS Validation Assay for Inhibitors of the Human Apurinic/apyrimidinic Endonuclease 1 (APE1) (AID 1705;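 also: TAMRA fluorescence gain over two minutes as APE1 cuts a quenched THF abasic duplex; % is scaled to controls: 0 for no effect and ±100 for the full control effect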). The essentials: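 Endonuclease activity of human APE1 is followed as dequenching when the enzyme incises a tetrahydrofuran abasic site in a short duplex labelled 5'-TAMRA/3'-BHQ-2 (50 nM final), after 15 min enzyme–compound preincubation at room temperature.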
DNA repair nuclease/redox regulator APEX1 (Homo sapiens), sequence (P27695 whole entry, looked up): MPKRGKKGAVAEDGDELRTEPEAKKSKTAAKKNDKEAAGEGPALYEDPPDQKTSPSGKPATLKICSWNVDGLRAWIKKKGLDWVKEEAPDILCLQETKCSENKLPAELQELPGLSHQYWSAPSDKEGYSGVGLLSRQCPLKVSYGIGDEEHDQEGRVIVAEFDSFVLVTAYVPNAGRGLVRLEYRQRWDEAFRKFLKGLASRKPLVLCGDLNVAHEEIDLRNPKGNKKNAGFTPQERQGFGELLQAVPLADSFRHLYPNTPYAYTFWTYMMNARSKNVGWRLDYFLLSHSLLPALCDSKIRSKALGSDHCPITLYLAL
(qHTS replaces the single test concentration by a dilution series.)

The nature of experiment [15]: Counterscreen for APE1 Inhibitors: Fluorescent Dye Displacement Validation Assay (AID 1707).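 Also: plate controls were ThO with dsDNA and no compound for no effect and ThO without dsDNA for full effect.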 The essentials: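 Reaction mixture of 250 nM Thiazole Orange and 50 nM double-stranded abasic-site DNA was dispensed, compounds were pin-transferred, and fluorescence was read at endpoint (480 nm ex, 540 nm em). Reduced fluorescence indicated dye displacement by DNA binding.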

Experiment [16] addresses Endonuclease 4 (Escherichia coli (strain K12)) (UniProt P0A6C1). Put plainly: Counterscreen for APE1 Inhibitors: qHTS Validation Assay for Inhibitors of Endonuclease IV (AID 1708). Also: % is scaled to controls: 0 for no effect and ±100 for the full control effect. Put shortly: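 The reaction buffer contained 50 mM Tris-HCl pH 7.5, 50 mM NaCl, 2 mM MgCl2, 1 mM DTT and 0.01% Tween-20. Incision of a 50 nM fluorophore/quencher THF substrate by 2 nM enzyme was measured kinetically.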

A short description of experiment [17]: Cell Viability - LYMP2-020 (AID 986).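 Also: cells exposed to compound for 24 h at 37 °C; nearly all actives have a fitted effect of over 55% in size.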 Also: potency is read from the fitted curve at half-maximal effect. The essentials: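 Cells at 2500 per well receive a 24 hr compound exposure at 37 C. Viability is measured as ATP-dependent luciferase luminescence, with AC50 modeled from qHTS concentration-response curves.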
The nature of experiment [18]: Cell Viability - LYMP2-022 (AID 987). Also: nearly all actives have a fitted effect of over 55% in size. Also: potency is read from the fitted curve at half-maximal effect. Put shortly: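 In this qHTS cytotoxicity screen, compound titrations were incubated 24 hr at 37 C with human lymphoblastoid cells in complete medium. Luciferase-based ATP luminescence provided the viability signal.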
A short description of experiment [19]: Cell Viability - LYMP2-024 (AID 988). Put shortly:
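Cells at 2500 per well received compound for 24 hr after a 5 hr settling period. Viability was scored by CellTiter-Glo luminescence, with AC50 from Hill fits.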

Setting [20] is: measured here: cell count channel max response.
Setting [21] is: measured here: lipid channel max response.

Several values for one entry are separate records, joined by “and”; a condition that tells them apart may be missing. Identical values can stand only once. Records with an inconclusive call do not appear. Activity calls are given as the source filed them. Unless noted, calls follow the shape of the dose curve; as a rule, active = well fitted curve in the direction sought with a large enough effect; inconclusive = small, poorly fitted or top-dose-only effect, or another doubt; inactive = no such curve, though single readings can be large; an effect the other way counts as inactive or inconclusive.

Alpha-galactosidase A (Homo sapiens), sequence (P06280 whole entry, looked up): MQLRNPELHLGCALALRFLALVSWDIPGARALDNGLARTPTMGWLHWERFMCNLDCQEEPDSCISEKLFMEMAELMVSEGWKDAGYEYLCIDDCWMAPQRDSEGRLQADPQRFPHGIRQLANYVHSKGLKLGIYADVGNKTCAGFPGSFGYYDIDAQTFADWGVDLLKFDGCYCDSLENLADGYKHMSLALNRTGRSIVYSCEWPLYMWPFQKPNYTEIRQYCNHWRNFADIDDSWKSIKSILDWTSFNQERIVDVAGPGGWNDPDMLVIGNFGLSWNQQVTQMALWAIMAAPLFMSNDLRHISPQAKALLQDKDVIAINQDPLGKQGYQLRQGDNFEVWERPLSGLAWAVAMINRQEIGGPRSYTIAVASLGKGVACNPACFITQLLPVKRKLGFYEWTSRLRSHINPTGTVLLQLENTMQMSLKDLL

As to `Nc1ccc(S(=O)(=O)Nc2nccs2)cc1`, the result in experiment [1] and in experiment [5] was inactive. Further, the Potency result in experiment [2], in experiment [3], in experiment [4], in experiment [6], in experiment [7] and in [8] was “inactive” each time. In addition, the Potency result in experiment [9] and in [10] was “inactive” in each case. Also, the activity change, negative = inhibition in experiment [11] (at 25.7 µM (top of the series)) was 0.978% (inactive); in [11] (at 57.5 µM (top of the series)) it was 7.82% (inactive). For the same compound, the max response in [11] (setting [20]) was 0.0037% and 29.7%; in experiment [11] (setting [21]) it was 1.28% and 42.1%.

On to `CC(=O)OCC(=O)[C@@]1(O)CC[C@H]2[C@@H]3CCC4=CC(=O)CC[C@]4(C)[C@H]3C(=O)C[C@@]21C`, for which the compound was called inactive in experiment [12] and in [13]. Moreover, the Potency entry in experiment [14], in experiment [15] and in experiment [16] was “inactive” each time.

With `NC(=O)N/N=C/c1ccc([N+](=O)[O-])o1`, the Potency result in [2], in experiment [17], in experiment [8] and in experiment [9] was “inactive” throughout. Moreover, the activity change, negative = inhibition in experiment [11] (at 57.5 µM (top of the series)) was -28.3% (inactive). Further, the max response in experiment [11] (setting [20]) is -6.33%; in experiment [11] (setting [21]) it was -28%.

As for `CC1(C)[C@@H]2CC[C@@]1(C)C(=O)C2`, the result in experiment [1], in [5] and in experiment [19] was inactive. In addition, the Potency result in experiment [2], in experiment [3], in experiment [4], in experiment [6], in experiment [7] and in experiment [17] was “inactive” each time. For the same compound, the Potency result in experiment [18], in experiment [8], in [9] and in experiment [10] was “inactive” in each case. Moreover, the activity change, negative = inhibition in experiment [11] (at 57.5 µM (top of the series)) is 1.5% (inactive). For the same compound, the max response in [11] (setting [20]) was -8.09%; in experiment [11] (setting [21]) it was -6.29%.

With `CC12CCC(CC1)C(C)(C)O2`, the compound was classed as inactive in experiment [1], in [5] and in experiment [19]. Moreover, the Potency entry in experiment [2], in experiment [3], in experiment [4], in [6], in experiment [7] and in [17] was “inactive” in each case. Further, the Potency result in [18], in experiment [8], in experiment [9] and in [10] was “inactive” each time. Besides, the activity change, negative = inhibition in experiment [11] (at 57.5 µM (top of the series)) is 2.95% (inactive). For the same compound, the max response was -6.11% in [11] (setting [20]) and -2.37% in experiment [11] (setting [21]).

On to `CCCn1cnc2c1c(=O)n(CCCCC(C)=O)c(=O)n2C`, for which the result in experiment [12] and in experiment [13] was inactive. Besides, the activity change, negative = inhibition in experiment [11] (at 57.5 µM (top of the series)) is 0.49% (inactive). Also, the max response in experiment [11] (setting [20]) stood at 51.1%; in [11] (setting [21]), 50.9%. Also, the Potency entry in experiment [14], in experiment [15] and in experiment [16] was “inactive” each time.

For `Cc1c(O)cccc1C(=O)N[C@@H](CSc1ccccc1)[C@H](O)CN1C[C@H]2CCCC[C@H]2C[C@H]1C(=O)NC(C)(C)C`, the Potency in [2] is 50.1 µM (active); in experiment [3] it was 39.8 µM (active); in experiment [4], 50.1 µM (active); in experiment [6], 50.1 µM (active); in experiment [7], 50.1 µM (active); in [17] it was 50.1 µM (active). Besides, the Potency is 39.8 µM (active) in experiment [18], 50.1 µM (active) in experiment [8], 39.8 µM (active) in experiment [9] and 31.6 µM (active) in experiment [10].

As for `NCCNCCNCCN`, the Potency entry in [2], in experiment [3], in experiment [4], in [6], in experiment [7] and in experiment [17] was “inactive” each time. For the same compound, the Potency result in [18], in experiment [8], in [9] and in experiment [10] was “inactive” throughout. In addition, the result in experiment [5] and in experiment [19] was inactive.

Turning to `CC[C@H]1CN2CCc3cc(OC)c(OC)cc3[C@@H]2C[C@@H]1C[C@H]1NCCc2cc(OC)c(OC)cc21`, the Potency entry in experiment [15] and in experiment [16] was “inactive” in each case.

As to `NC(=O)c1ncn([C@@H]2O[C@H](CO)[C@@H](O)[C@H]2O)n1`, the Potency result in [2], in [3], in experiment [4], in experiment [6], in experiment [7] and in experiment [17] was “inactive” in each case. The Potency result in experiment [18], in [8], in experiment [9], in experiment [10], in experiment [14] and in experiment [15] was “inactive” each time. Further, in experiment [16], the Potency entry is “inactive”. The result in [5], in experiment [19], in experiment [12] and in experiment [13] was inactive.

Take `Cc1cc2nc3c(=O)[nH]c(=O)nc-3n(C[C@H](O)[C@H](O)[C@H](O)CO)c2cc1C`: the compound was classed as inactive in experiment [1], in [5] and in [19]. Also, the Potency result in [2], in experiment [3], in [4], in [6], in experiment [7] and in experiment [17] was “inactive” throughout. In addition, the Potency result in [18], in [8], in experiment [9] and in experiment [10] was “inactive” each time.

For `NC(N)=NCCC[C@H](N)C(=O)O`, the compound was classed as inactive in experiment [12] and in experiment [13]. The activity change, negative = inhibition in experiment [11] (at 57.5 µM (top of the series)) was -0.95% (inactive). Further, the max response is -7.59% in experiment [11] (setting [20]) and -6.54% in experiment [11] (setting [21]). In addition, the Potency result in experiment [15] and in [16] was “inactive” throughout.

As to `O=C1c2c(O)cccc2Cc2cccc(O)c21`, the call in [1], in experiment [5] and in [19] was inactive. The Potency result in experiment [2], in [3], in experiment [4], in experiment [6], in experiment [7] and in [17] was “inactive” each time. Further, the Potency entry in experiment [18], in experiment [8], in experiment [9] and in experiment [10] was “inactive” each time. Also, the activity change, negative = inhibition in [11] (at 57.5 µM (top of the series)) is 2.53% (inactive). Also, the max response in experiment [11] (setting [20]) was 14.4%; in [11] (setting [21]) it was 20.2%.

On to `NCCNCCNCCNCCN`, for which the result in experiment [1], in experiment [5] and in [19] was inactive. Moreover, the Potency entry in experiment [2], in experiment [3], in experiment [4], in experiment [6], in experiment [7] and in [17] was “inactive” throughout. Also, the Potency entry in experiment [18], in [8], in experiment [9] and in experiment [10] was “inactive” throughout.
